Bioassay records from PubChem BioAssay.
Most compounds without a hit are left out; they make up all but 12% or so of the library.
PLK1 PBD inh – inhibitors of human PLK1 polo-box domain binding. Plk1 PBD binding of FITC phosphopeptide, fluorescence polarization. AID 720504. P53350. actives 2.8% (n = 360,000). Potency, µM, without a hit: max response, negative = inhibition, most hits filed as inhibitors; also: series mostly up to about 57 µM; % is scaled to controls: 0 for no effect and ±100 for the full control effect; nearly all actives have a fitted effect of over 65% in size
JMJD2A Tudor – JMJD2A Tudor domain (human) inhibition; O75164; AlphaScreen JMJD2A-Tudor / H3K4me3 peptide binding; Potency, µM (highest dose often 114 µM), without a hit: at the top dose activity change, negative = inhibition, usual class: inhibitors; actives 4.4% (n = 390,000); also: % is scaled to controls: 0 for no effect and ±100 for the full control effect; nearly all actives have a fitted effect of over 50% in size
BAZ2B block – inhibitors of human BAZ2B bromodomain. AID 504333. Potency, µM (highest dose often 114 µM), for inactives: at the top dose activity change, negative = inhibition, usual class: inhibitors. AlphaScreen BAZ2B-H3K14Ac peptide displacement. actives 4.4% (n = 360,000); also: % is scaled to controls: 0 for no effect and ±100 for the full control effect; nearly all actives have a fitted effect of over 60% in size
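Protein-peptide AlphaScreen: BAZ2B 50 nM, b-H3K14Ac 50 nM, 1x PBS pH 7.4 + 0.01% Tween-20. Preincubation 30 min RT; cpd 30 min RT (top 110 uM); beads 20 min RT, light-protected.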
G9a inh – blocks human histone lysine methyltransferase G9a; G9a H3K9 monomethylation, AlphaScreen, 2 h; Q96KQ7; actives 8.8% (n = 350,000); AID 504332; Potency, µM (series often up to 102 µM), without a hit: top-dose activity, negative = inhibition, actives largely listed as inhibitors; also: % is scaled to controls: 0 for no effect and ±100 for the full control effect; nearly all actives have a fitted effect of over 75% in size
Target sequence (Q96KQ7 913-1193 limits assumed): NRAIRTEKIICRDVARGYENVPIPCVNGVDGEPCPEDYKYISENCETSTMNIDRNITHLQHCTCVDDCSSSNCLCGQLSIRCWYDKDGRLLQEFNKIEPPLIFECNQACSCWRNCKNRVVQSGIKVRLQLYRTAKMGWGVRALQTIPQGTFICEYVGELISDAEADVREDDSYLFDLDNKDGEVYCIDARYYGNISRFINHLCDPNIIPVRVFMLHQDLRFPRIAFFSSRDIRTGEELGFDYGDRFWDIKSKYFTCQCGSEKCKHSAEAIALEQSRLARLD
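Methyltransferase reactions run at room temperature for 2 h (20 nM enzyme, 500 nM biotin-H3K9 peptide, 20 uM SAM) after a 15 min compound preincubation; product detected by AlphaScreen beads and anti-H3K9me1 antibody.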
HP1b chromo inh – inhibitors of HP1-beta chromodomain binding to methylated histone tails. P83916. AlphaScreen HP1-beta / biotin-H3K9me3 peptide binding. Potency, µM (titrated, usually from 114 µM), without a hit: at the top dose activity change, negative = inhibition, actives largely listed as inhibitors. actives 0.56% (n = 390,000); also: nearly all actives have a fitted effect of over 70% in size
Target sequence (P83916 whole entry, looked up): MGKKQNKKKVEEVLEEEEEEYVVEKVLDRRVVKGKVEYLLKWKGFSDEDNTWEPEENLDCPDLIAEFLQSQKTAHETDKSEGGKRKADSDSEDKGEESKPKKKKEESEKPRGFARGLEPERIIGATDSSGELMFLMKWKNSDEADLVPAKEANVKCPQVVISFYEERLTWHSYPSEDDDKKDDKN
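Compound inhibition of the preformed complex between 50 nM HP1-beta and 50 nM biotinylated H3K9me3 peptide was read by AlphaScreen. Buffer was PBS pH 7.4 with 0.01% Tween-20. Incubations ran 30 min at room temperature, with 10 ug/mL donor/acceptor beads.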
Sfp inh – Sfp phosphopantetheinyl transferase inhibition. Biochemical Sfp PPTase activity, qHTS. Potency, µM, for the others: largest response in the series, negative = inhibition, usual class: inhibitors. actives 3.5% (n = 310,000). AID 1490;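 also: the enzyme is Sfp with the accession as filed and its product quenches rhodamine fluorescence; 0% = enzyme reaction without inhibitor and -100% = no enzyme wells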
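Buffer: 50 mM Hepes-Na pH 7.6, 10 mM MgCl2, 0.01% Nonidet P-40, 0.01% BSA. Enzyme 15 nM, pre-exposed to compound 15 min; substrates then added and fluorescence change tracked over 30 min.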
* marks the source's active call; other numbers are inactive results; ? = inconclusive; . = not tested or not shown; [ ] = remark or other dose. Calls follow the shape of the dose curve; as a rule, active = well fitted curve in the direction sought with a large enough effect; inconclusive = small, poorly fitted or top-dose-only effect, or another doubt; inactive = no such curve, though single readings can be large; an effect the other way counts as inactive or inconclusive. Potency is read from the fitted curve at half-maximal effect.

SMILES	PLK1 PBD inh	JMJD2A Tudor	BAZ2B block	G9a inh	HP1b chromo inh	Sfp inh
CCOc1ccc(NC(=O)c2nn(C)c(C(=O)Nc3ccc(OCC)cc3)c2[N+](=O)[O-])cc1	-2%	-12%	10%	-9%[0.501 µM]	7%	21%
CCCCC(=O)NC(c1ccccc1)c1ccc2cccnc2c1O (stereo not given)	-7%	-22%	40µM*	23%	56%	19%
Cc1c(C)n(CC(O)CNCCO)c2ccccc12 (stereo not given)	4%	13µM*	45µM*	8.9µM*	?	10%
COc1ccc2c(c1)nc(SCC(=O)c1ccc(Br)s1)n2C	?	56µM*	?	40µM*	-11%	56µM*
CCOc1ccccc1OCCC(=O)OCC(=O)Nc1c(C)nn(-c2ccccc2)c1C	-9%	-12%	7%	56µM*	29%	.
COc1ccc(C2CC(c3ccccc3)Oc3ccc(C(C)(C)C)cc32)cc1 (stereo not given)	.	1%	.	.	53%	-10%
CCCc1nnc(NC(=O)Cc2coc3ccc(C(C)C)cc23)s1	.	-9%	-2%	-3%[59 µM]	20%	.
CC(C)CCNC(=O)C1CCN(Cc2cccc(OCc3ccccc3)c2)CC1	-13%	10µM*	?	.	?	-29%
CCc1c(C)nc2nc(-c3ccccc3)nn2c1NCc1ccc(C)cc1	.	-31%	-21%	-8%[59 µM]	10%	.
COc1ccc(N2CCN(C(CNC(C)=O)c3ccc4c(c3)OCO4)CC2)cc1 (stereo not given)	-23%	-30%	-17%[57.1 µM]	11%	2%	5%
O=C(Nc1cc(Sc2nc3ccccc3s2)cc([N+](=O)[O-])c1)c1cccc(F)c1F	-9%	?	?	-8%[59 µM]	-21%	10%
COc1ccc2[nH]c3c(=O)n(CCCCC(=O)NCCN4CCCC4)c(=S)[nH]c3c2c1	-6%	5.6µM*	-31%	?	?	79µM*
CCn1c(=O)n(-c2ccc(C)c(F)c2)c(=O)c2sc3ccccc3c21	.	-20%	-3%	-7%[59 µM]	19%	.
Cc1c(NS(=O)(=O)c2cccc(C(=O)Nc3cccc(F)c3)c2)c(=O)n(-c2ccccc2)n1C	-6%	-13%	8%	-40%	7%	.
CCN1/C(=C\C(=S)Nc2ccccc2)Sc2ccccc21	24µM*	25µM*	?	?	?	20µM*
C(=N\N1CCN(c2ccccn2)CC1)/c1ccccn1	-1%	-21%	-24%	?	-7%	-6%
O=C(NCc1ccccn1)/C(=N/O)c1ccccc1	3.4µM*	-36%[11.4 µM]	-1%	16%	-5%	-7%
COc1ccc(C(C)=O)cc1Cn1nnc(-c2ccccc2Br)n1	-13%	-6%	56µM*	4%	28%	8%
O=C(/C=C/NCC(=O)c1ccccc1)c1ccc(Br)cc1	-11%	-32%	-35%	6.3µM*	22%	-29%
Brc1ccc(OCc2ccccc2)c(CNCc2ccncc2)c1	-3%	?	79µM*	-37%[0.0925 µM]	14%	79µM*
COC(=O)C1(NC(=O)CNC(=O)OCc2ccccc2)CCCC1	9%	-3%	.	.	12%	.
O=C(COC(=O)C1CCN(c2ccc(C(F)(F)F)cn2)CC1)Nc1ccc(F)cc1[N+](=O)[O-]	-10%	?	?	11µM*	?	.
COc1ccccc1Nc1c2c(nc3ccc(NC(=O)c4cccc(OC)c4OC)cc13)CCCC2	.	?	-37%	?	16%	.
C#CCOCCOCCOCCNc1nc(N2CCN(C(=O)[C@H](CCCCN)n3cc(CN)nn3)CC2)nc(N2CCN(C(=O)[C@H](CCCCN)n3cc([C@@H](N)[C@H](C)CC)nn3)CC2)n1	4%	-35%	.	.	29%	.
O=c1c2ccccc2[nH]c(=S)n1CCCN1CCOCC1	-3%	-24%	-33%	18µM*	31%	-9%
Cc1cc(C)nc(SSc2nc(C)cc(C)n2)n1	1.9µM*	10µM*	4%	0.4µM*	35%	2.2µM*
COC(=O)c1ccccc1NC(=S)NC(C)=O	-5%	-12%	0%	.	44%	18%
